This is an account of results in PubChem BioAssay (Tox21).

Molecules are shown by their SMILES. Several values for one entry are separate records, joined by “and”; a condition that tells them apart may be missing. Identical values can stand only once. Results filed as inconclusive are left out. More than one record can exist for a structure, and the calls need not agree. Activity calls are given as the source filed them. Unless noted, calls come from the whole dose curve; as a rule, active = well fitted curve in the direction sought with a large enough effect in the repeat runs; inconclusive = weak or mixed curves; inactive = no such curve, though single readings can be large; an effect the other way counts as inactive or inconclusive.

Test [1] can be described thus: qHTS assay to identify small molecule antagonists of the retinoid-related orphan receptor gamma (ROR-gamma) signaling pathway - cell viability counter screen (AID 1159520). Note: nearly all actives have a fitted effect of over 50% in size. Note: potency is the fitted concentration of half-maximal effect. The gist of the method: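 Tet-on ROR gamma CHO cells were given compounds for 2 hr, then doxycycline hyclate at 1 uM final, and incubated 16 hr at 37 C. Viability was measured as ATP content by CellTiter-Glo luminescence.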
For orientation: Quantitative high-throughput screening tests each substance at several concentrations.

Test [2] deals with Nuclear receptor ROR-gamma (Homo sapiens) (UniProt P51449). The test can be described thus: qHTS assay to identify small molecule antagonists of the retinoid-related orphan receptor gamma (ROR-gamma) signaling pathway (AID 1159521; note: nearly all actives have a fitted effect of over 50% in size; note: potency is the fitted concentration of half-maximal effect). In outline:
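CHO Tet-on RORγ, RORE-luc reporter. Cpd 2 h pre-incubation, then dox hyclate 1 uM final, 16 h, 37 C/5% CO2. ONE-Glo luminescence; decrease = antagonist.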

Test [3] can be described thus: qHTS assay to identify small molecule agonists of the AP-1 signaling pathway - cell viability counter screen (AID 1159525; calls by dose curve; note: nearly all actives have a fitted effect of over 55% in size; note: potency is the fitted concentration of half-maximal effect). The gist of the method: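 Same-well cytotoxicity counter screen of the Tox21 10K library in ME-180 cells. The readout is ATP-dependent luminescence after 5 h compound treatment. Data are normalised to DMSO and tetra n-octyl ammonium bromide controls.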

The target in test [4] is Bile acid receptor (Homo sapiens) (UniProt Q96RI1). The test can be described thus: qHTS assay to identify small molecule agonists of the farnesoid-X-receptor (FXR) signaling pathway (AID 743220; active = well fitted activation curve with a large enough effect in the signal ratio in the repeat runs, not every such curve was filed as active; the % refers to the signal ratio). In outline:
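FXR-UAS-bla HEK 293T cells carrying a UAS-driven beta-lactamase reporter were plated for 5 h at 37C/5% CO2, then exposed to DMSO-dissolved Tox21 10K compounds for 16 h at 37C. A LiveBLAzer B/G FRET substrate was loaded for 2 h at room temperature before fluorescence reading.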

Test [5] in a line: qHTS assay to identify small molecule antagonists of the farnesoid-X-receptor (FXR) signaling pathway - cell viability counter screen (AID 743221; active = well fitted cell-killing curve with a large enough effect in the repeat runs, not every such curve was filed as active; note: nearly all actives have a fitted effect of over 50% in size; note: potency is the fitted concentration of half-maximal effect). In outline:
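Luminescence from CellTiter-Glo measures cytotoxicity in GeneBLAzer FXR-UAS-bla HEK 293T cells. Cells were exposed to compounds with 50 uM chenodeoxycholic acid (final) for 16 h at 37 C, in wells also used for the reporter readout.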

Test [6] in a line: qHTS assay to identify small molecule agonists of the endoplasmic reticulum stress response signaling pathway - cell viability counter screen (AID 1159517; calls by dose curve; note: nearly all actives have a fitted effect of over 50% in size; note: potency is the fitted concentration of half-maximal effect). The gist of the method:
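Steps: seed 1,500 ESRE-bla HeLa cells per well; incubate overnight at 37 C, 5% CO2; add compounds in DMSO for 5 hr; run FRET substrate 2 hr RT; add CellTiter-Glo, wait 30 min, read luminescence.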

The nature of test [7]: qHTS assay to identify small molecule agonists of the peroxisome proliferator-activated receptor delta (PPARd) signaling pathway - cell viability counter screen (AID 743211). Note: nearly all actives have a fitted effect of over 55% in size. Note: potency is the fitted concentration of half-maximal effect. In outline:
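HEK293H PPARd-bla, 3000 cells/well; 5 h preincubation 37C/5% CO2; cpd in DMSO, 17 h 37C; B/G FRET substrate 2 h RT; CellTiter-Glo 30 min RT, luminescence.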

Test [8] is described as follows: qHTS assay to identify small molecule antagonists of the peroxisome proliferator-activated receptor delta (PPARd) signaling pathway - cell viability counter screen (AID 743213). Note: nearly all actives have a fitted effect of over 50% in size. Note: potency is the fitted concentration of half-maximal effect. The gist of the method: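 CellTiter-Glo was added to PPARd-bla HEK293H wells following 17 h compound treatment in the presence of 300 nM L165041. Luminescence was recorded after 30 min at room temperature.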

The nature of test [9]: qHTS assay to identify small molecule agonists of the farnesoid-X-receptor (FXR) signaling pathway - cell viability counter screen (AID 743218). Note: nearly all actives have a fitted effect of over 45% in size. Note: potency is the fitted concentration of half-maximal effect. In outline: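 Same-well cytotoxicity check on FXR-UAS-bla HEK 293T cells: 5 h attachment, 16 h compound at 37 C, CellTiter-Glo luminescence read at room temperature after 30 min.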
The nature of test [10]: qHTS assay to identify small molecule agonists of the vitamin D receptor (VDR) signaling pathway - cell viability counter screen (AID 743224). Note: nearly all actives have a fitted effect of over 50% in size. Note: potency is the fitted concentration of half-maximal effect. The gist of the method:
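Counter screen for cytotoxicity: VDR-bla cells at 2,000 cells/well, 16 h compound exposure, then CellTiter-Glo luminescence after the beta-lactamase measurement.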

A short description of test [11]: qHTS assay to identify small molecule antagonists of the vitamin D receptor (VDR) signaling pathway - cell viability counter screen (AID 743225). Note: nearly all actives have a fitted effect of over 50% in size. Note: potency is the fitted concentration of half-maximal effect. The gist of the method: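 Read-out: CellTiter-Glo luminescence measured 30 min after reagent addition at room temperature. Cells were VDR-bla HEK 293T exposed 16 h at 37C, 5% CO2, to compound with 3 nM final calcitriol agonist.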

Test [12] addresses Peroxisome proliferator-activated receptor delta (Homo sapiens) (UniProt Q03181). The test can be described thus: qHTS assay to identify small molecule agonists of the peroxisome proliferator-activated receptor delta (PPARd) signaling pathway (AID 743212; calls by dose curve). In outline: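 Read-out: beta-lactamase FRET fluorescence after 2 h room-temperature incubation with LiveBLAzer B/G substrate. Cells were HEK293H carrying a UAS-bla reporter for PPARd, treated at 37 C with DMSO-dissolved compounds.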

The target is the same in test [13]. The test can be described thus: qHTS assay to identify small molecule antagonists of the peroxisome proliferator-activated receptor delta (PPARd) signaling pathway (AID 743215; active = well fitted inhibition curve with a large enough effect in the signal ratio in the repeat runs, not every such curve was filed as active; the % refers to the signal ratio;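 note: cells stimulated with agonist L165041 at 300 nM final during compound exposure; series mostly up to about 62 µM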). In outline: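 Screen format: qHTS, antagonist mode. HEK293H PPARd-bla cells received compound and 300 nM L165041 (final), 17 h, 37 C. Beta-lactamase detected via FRET substrate fluorescence, 2 h, room temperature.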

The target of test [14] is Vitamin D3 receptor (Homo sapiens) (UniProt P11473). The test can be described thus: qHTS assay to identify small molecule agonists of the vitamin D receptor (VDR) signaling pathway (AID 743222; calls by dose curve). In outline: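 Using LiveBLAzer B/G FRET detection, agonism was scored in VDR-bla cells exposed overnight (16 h, 37C) to DMSO-dissolved compounds; substrate incubation was 2 h at room temperature.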

Test [15] shares this target. Nature of the test: qHTS assay to identify small molecule antagonists of the vitamin D receptor (VDR) signaling pathway (AID 743223; active = well fitted inhibition curve with a large enough effect in the signal ratio in the repeat runs, not every such curve was filed as active; the % refers to the signal ratio). In outline: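 Antagonist mode uses 1alpha,25-dihydroxyvitamin D3 at 3 nM final as stimulus. VDR-bla cells receive compounds in DMSO, incubate 16 h at 37C, then a beta-lactamase FRET substrate for 2 h at room temperature before fluorescence measurement.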

The nature of test [16]: qHTS assay to identify small molecule agonists of the AP-1 signaling pathway (AID 1159526; calls by dose curve).
In test [17] the target is Retinoic acid receptor RXR-alpha (Homo sapiens) (UniProt P19793). Nature of the test: qHTS assay to identify small molecule agonists of the RXR signaling pathway (AID 1159527; calls by dose curve; note: nearly all actives have a fitted effect of over 35% in size). The gist of the method: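 Read-out: beta-lactamase FRET ratio (405 nm excitation, 460 and 530 nm emission) after 2 hr substrate loading at room temperature. Cells were RXR-alpha-UAS-bla HEK 293T treated with compounds for 16 hr in 2% charcoal-stripped FBS medium.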
Retinoic acid receptor RXR-alpha (Homo sapiens), sequence (P19793 whole entry, looked up): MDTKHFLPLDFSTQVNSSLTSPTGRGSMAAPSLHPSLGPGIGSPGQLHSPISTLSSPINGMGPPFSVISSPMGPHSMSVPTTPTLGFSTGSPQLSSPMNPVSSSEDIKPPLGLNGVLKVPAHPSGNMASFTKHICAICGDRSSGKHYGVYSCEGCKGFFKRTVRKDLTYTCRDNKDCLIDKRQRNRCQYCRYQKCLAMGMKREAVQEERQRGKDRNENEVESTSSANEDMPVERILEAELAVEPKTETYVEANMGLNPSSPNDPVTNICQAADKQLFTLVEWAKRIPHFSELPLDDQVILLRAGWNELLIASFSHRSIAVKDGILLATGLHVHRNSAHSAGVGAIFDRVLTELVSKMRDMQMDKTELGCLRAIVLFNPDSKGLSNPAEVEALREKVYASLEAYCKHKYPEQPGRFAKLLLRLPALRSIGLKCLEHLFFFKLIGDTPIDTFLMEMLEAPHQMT

Bile acid receptor (Homo sapiens), sequence (Q96RI1 whole entry, looked up): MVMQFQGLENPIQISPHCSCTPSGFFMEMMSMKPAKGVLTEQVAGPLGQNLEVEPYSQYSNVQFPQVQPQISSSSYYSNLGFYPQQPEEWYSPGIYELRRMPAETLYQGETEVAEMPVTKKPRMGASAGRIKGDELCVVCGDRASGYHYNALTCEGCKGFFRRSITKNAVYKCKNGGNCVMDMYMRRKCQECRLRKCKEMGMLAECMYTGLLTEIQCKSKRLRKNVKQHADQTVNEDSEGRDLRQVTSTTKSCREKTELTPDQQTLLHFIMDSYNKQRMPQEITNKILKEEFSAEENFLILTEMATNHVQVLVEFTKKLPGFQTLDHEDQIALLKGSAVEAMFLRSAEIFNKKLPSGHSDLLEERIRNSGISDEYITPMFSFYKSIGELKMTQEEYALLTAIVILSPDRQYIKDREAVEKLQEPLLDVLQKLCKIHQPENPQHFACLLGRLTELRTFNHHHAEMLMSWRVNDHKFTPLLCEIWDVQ
Peroxisome proliferator-activated receptor delta (Homo sapiens), sequence (Q03181 whole entry, looked up): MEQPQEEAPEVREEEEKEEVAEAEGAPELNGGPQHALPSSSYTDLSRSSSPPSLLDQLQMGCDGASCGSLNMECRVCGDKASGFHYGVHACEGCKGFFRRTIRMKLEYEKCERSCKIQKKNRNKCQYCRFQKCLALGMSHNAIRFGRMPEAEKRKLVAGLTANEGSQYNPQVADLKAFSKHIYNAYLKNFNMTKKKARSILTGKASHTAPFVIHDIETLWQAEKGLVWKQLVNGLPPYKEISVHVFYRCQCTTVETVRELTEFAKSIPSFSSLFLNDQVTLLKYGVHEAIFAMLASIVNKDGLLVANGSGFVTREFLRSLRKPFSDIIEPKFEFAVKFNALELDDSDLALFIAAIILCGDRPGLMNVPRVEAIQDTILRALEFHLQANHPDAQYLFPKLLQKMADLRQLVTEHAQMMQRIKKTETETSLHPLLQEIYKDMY
Vitamin D3 receptor (Homo sapiens), sequence (P11473 whole entry, looked up): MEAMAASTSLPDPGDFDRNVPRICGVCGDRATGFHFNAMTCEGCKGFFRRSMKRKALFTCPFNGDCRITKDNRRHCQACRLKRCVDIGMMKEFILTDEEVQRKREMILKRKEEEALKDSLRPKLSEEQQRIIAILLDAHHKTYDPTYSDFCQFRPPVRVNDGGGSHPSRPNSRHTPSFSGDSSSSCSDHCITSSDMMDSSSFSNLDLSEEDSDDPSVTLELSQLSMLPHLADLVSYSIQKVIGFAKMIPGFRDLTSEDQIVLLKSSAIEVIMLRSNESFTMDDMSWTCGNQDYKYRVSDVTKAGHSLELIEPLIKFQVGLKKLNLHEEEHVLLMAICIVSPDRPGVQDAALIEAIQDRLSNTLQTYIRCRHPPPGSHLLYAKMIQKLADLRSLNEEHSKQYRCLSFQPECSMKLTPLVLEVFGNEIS

`CC(C)(c1ccc(O)c(-c2ccccc2)c1)c1ccc(O)c(-c2ccccc2)c1`: the figures for the Potency in test [1], in [2] and in [3] were 43.3 µM (active), 21.7 µM (active) and 17.4 µM (active), respectively.

Turning to `CCC(C)c1cc([N+](=O)[O-])cc([N+](=O)[O-])c1OC(=O)C=C(C)C` (stereo unspecified), the result in test [4] was inactive. Moreover, the Potency result in test [5], in test [6] and in test [3] was “inactive” each time. Moreover, in test [2], the Potency is 17.2 µM (active).

For `[Cd+2].[Cl-].[Cl-]`, the Potency in test [7] was 2.21 µM (active) and 1.38 µM (active); in test [8], 7.83 µM (active) and 1.23 µM (active); in test [9] it was 11.1 µM (active) and 6.16 µM (active); in [5], 12.4 µM (active) and 19.5 µM (active); in test [10], 1.75 µM (active) and 1.23 µM (active); in [11] it was 8.78 µM (active) and 2.45 µM (active). The Potency in test [1] is 27.5 µM (active). The Potency entry in test [6] and in test [3] was “inactive” each time.

In the case of `Clc1ccc(C(c2ccccc2Cl)C(Cl)(Cl)Cl)cc1` (stereo unspecified), the Potency in [7] is 49.3 µM (active) and 28.7 µM (active); in test [9], 62.1 µM (active); in test [10] it was 43.9 µM (active); in test [6], 43.9 µM (active); in test [2], 40.2 µM (active); in test [3] it was 36.1 µM (active). The Potency entry in test [12], in [8], in test [13], in test [5], in [14] and in [15] was “inactive” each time.

In the case of `COc1cccc2c1C(=O)c1c(O)c3c(c(O)c1C2=O)C[C@@](O)(C(=O)CO)CC3OC1CC(N2CCOC(OC)C2)C(O)C(C)O1` (stereo partly specified), the Potency result in [12], in test [8], in [9], in test [5], in test [10] and in test [3] was “inactive” in each case. The Potency in test [6] is 0.952 µM (active); in test [1] it was 0.133 µM (active); in test [2], 0.298 µM (active).

Take `CC[C@H]1C[C@@H]2C[C@H]3c4[nH]c5ccc(OC)cc5c4CCN(C2)[C@@H]13`: the Potency entry in test [9], in test [5], in test [11], in test [6], in test [1] and in test [2] was “inactive” throughout.

With `Cc1cc(C(C)(C)c2cc(C)c(O)c(C)c2)cc(C)c1O`, the Potency result in test [12] is “inactive”. The Potency in test [8] was 42.2 µM (active); in test [9], 47.4 µM (active); in [6], 59.6 µM (active); in test [2] it was 26.4 µM (active). Moreover, the compound was classed as inactive in test [4].

Turning to `CC(C)Oc1cccc(NC(=O)c2ccccc2C(F)(F)F)c1`, the Potency entry in test [5], in test [14], in [10], in [6], in [1] and in test [3] was “inactive” each time. In addition, the Potency entry in test [16] was “inactive”.

For the compound `CCc1cc(C)cc(CC)c1-c1c(OC(=O)C(C)(C)C)n2n(c1=O)CCOCC2`, the Potency result in [1], in [2] and in test [3] was “inactive” in each case.

On to `N#Cc1c(-c2ccc(Cl)cc2)[nH]c(C(F)(F)F)c1Br`, for which the results for the Potency in test [1] and in test [2] were 0.611 µM (active) and 0.137 µM (active), respectively. For the same compound, the Potency entry in [3] is “inactive”.

Take `Oc1ccc(C(c2ccc(O)cc2)(C(F)(F)F)C(F)(F)F)cc1`: the Potency entry in test [7] is “inactive and 54.9 µM (active)”; in test [10], “inactive and 54.9 µM (active)”; in [11] it was “inactive and 38.9 µM (active)”; in [6], 49 µM (active). In addition, the Potency result in test [12], in test [8], in test [13], in test [9], in [5] and in [14] was “inactive” throughout. Also, the Potency entry in test [15] is “inactive”. Moreover, the compound was classed as inactive in test [17].

For `Cn1cc(C2=C(c3cn(C4CCN(Cc5ccccn5)CC4)c4ccccc34)C(=O)NC2=O)c2ccccc21`, the Potency entry in test [7], in [8], in [13], in test [5], in test [15] and in [10] was “inactive” throughout. Moreover, the Potency entry in test [11], in test [6] and in test [1] was “inactive” throughout. For the same compound, in test [9], the Potency is 16.8 µM (active). Further, the compound was classed as inactive in [4].
